CYP2C19 activ: human CYP2C19 activators, primary screen, biochemical, luminescence; Cytochrome P450 2C19 (Homo sapiens), P33261; recombinant CYP2C19, luciferin-H EGE luminescence; active compounds read high; 0 = fully inhibited enzyme, 1 = untreated enzyme; activation factor at 5 µM; 96,000 tested, under 10 active;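 active = activation factor of at least 2 at 5 µM in the primary screen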;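 also: 0 = wells with 2.5 mM tranylcypromine and 1 = vehicle-only wells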
CYP2C9 act: human CYP2C9 activators, primary screen, biochemical, luminescence; Cytochrome P450 2C9 (Homo sapiens), P11712; recombinant CYP2C9, luciferin-H conversion; active compounds read high; factor 1 = untreated enzyme, 0 = blocked; activation factor at 5 µM; 96,000 tested, 1.4% active; AID 1024, 2008;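 active = activation factor of 2 or more for CYP2C9 at a 5 µM dose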;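 also: 0 = sulfaphenazole-blocked wells and 1 = vehicle-only wells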
Target sequence (P11712 whole entry, looked up): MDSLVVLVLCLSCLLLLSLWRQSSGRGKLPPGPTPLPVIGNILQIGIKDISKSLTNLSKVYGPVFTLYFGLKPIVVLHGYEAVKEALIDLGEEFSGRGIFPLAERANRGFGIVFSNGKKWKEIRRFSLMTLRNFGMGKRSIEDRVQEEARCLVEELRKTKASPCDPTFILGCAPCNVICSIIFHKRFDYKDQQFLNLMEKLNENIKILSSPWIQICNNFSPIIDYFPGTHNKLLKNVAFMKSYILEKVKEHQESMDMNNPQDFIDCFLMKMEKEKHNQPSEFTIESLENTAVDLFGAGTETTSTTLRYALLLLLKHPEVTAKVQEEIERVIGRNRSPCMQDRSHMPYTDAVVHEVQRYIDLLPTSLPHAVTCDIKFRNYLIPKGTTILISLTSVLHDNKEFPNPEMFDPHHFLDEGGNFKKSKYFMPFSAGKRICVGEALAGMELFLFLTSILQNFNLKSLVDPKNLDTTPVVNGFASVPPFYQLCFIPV
PLK1 kinase inh: human PLK1 kinase inhibitors, primary screen, biochemical, TR-FRET; recombinant PLK1 kinase, TR-FRET peptide phosphorylation; inhibition, % at 10 µM; 97,000 tested, 0.53% active;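 active = inhibition of 50% or more in the single-concentration screen; inactive = inhibition below 50%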;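 also: 0% = DMSO max control and 100% = H-89 dihydrochloride min control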
CYP2C9 inh: blockers of cytochrome P450 2C9 activity – biochemical, luminescence, ADME assay, primary screen; CYP2C9 Supersomes, luciferin-H conversion; inhibition, % at 5 µM; 96,000 tested, 20% active; AID 777, 2007;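 active = blocking of liver enzyme CYP2C9 beyond about 50% at 5 µM, limit read from the data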
CYP2C19 inh: blockers of cytochrome P450 2C19 activity – biochemical, luminescence, ADME assay, primary screen; inhibition, % at 5 µM; 96,000 tested, 21% active; CYP2C19 Supersomes, luciferin-H EGE luminescence, 30 min; AID 778, 2007;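 active = CYP2C19 inhibition above a set limit at 5 µM in the primary screen, cut at about 50% in these data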;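 also: plate controls were negative control wells for no effect and 2.5 mM tranylcypromine positive control for full effect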
PLK1 PBD inh: Plk1 polo box domain binding inhibitors, primary screen, biochemical, fluorescence polarization; Serine/threonine-protein kinase PLK1 (Homo sapiens), P53350; Plk1 PBD phosphopeptide binding; 97,000 tested, 0.13% active; inhibition, %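 (tested at about 20 µM)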; in the data active = inhibition above about 34%, passing the limit was not always enough
* marks the source's active call; other numbers are inactive results; . = no result shown. Hits are enriched below; roughly 28% of the tested compounds scored in any of these assays.

SMILES | CYP2C19 activ | CYP2C9 act | PLK1 kinase inh | CYP2C9 inh | CYP2C19 inh | PLK1 PBD inh
COc1cnn(-c2ccccc2)c(=O)c1SCc1ccc(Cl)c(Cl)c1 | 0.5 | 0.5 | -10.2 | 52.1* | 54.2* | 16.0
CCC(=O)N(Cc1ccc(S(N)(=O)=O)cc1)C1CC(=O)N(c2ccc(OC)cc2)C1=O (configuration not stated) | 1.1 | 1 | -6.5 | 0.2 | -6.0 | 4.1
CC(C)OC(=O)CCC(=O)Nc1nc2ccccc2s1 | 0.2 | 0.3 | 1.4 | 66.4* | 81.1* | -2.8
Cc1ccc(OCC(=O)Nc2ccc(F)cc2)cc1C | . | . | 0.4 | . | . | -15.0
CCOC(=O)c1ccccc1NC(=O)COC(=O)c1ccc(C)c(S(=O)(=O)N2CCOCC2)c1 | 0.8 | 0.4 | . | 61.2* | 19.1 | .
CCS(=O)(=O)N1CCC(C(=O)NCC2CCCO2)CC1 (configuration not stated) | 1.1 | 1.1 | -6.4 | -13.6 | -10.9 | -5.4
O=S(=O)(c1ccc(Cl)cc1)n1ccc(-c2cccc(OCc3c(F)cccc3Cl)c2)n1 | 0.8 | 0.4 | -7.3 | 59.6* | 23.2 | 13.3
CSc1nc(N)nc(SCC(=O)C23CC4CC(CC(C4)C2)C3)c1C#N | . | . | -10.3 | . | . | 7.4
COc1cc2c(cc1OC)CN(S(=O)(=O)c1ccc3c(c1)OCCO3)CC2 | 0.1 | 0.7 | -5.3 | 31.5 | 94.7* | 7.1
COCc1cc(C)nc2sc(C(=O)N3CCN(c4ccccc4)CC3)c(N)c12 | 0.2 | 0.2 | -14.3 | 78.4* | 80.1* | -8.3
O=C(NCCN1CCOCC1)c1cc2n(n1)C(C(F)(F)F)CC(c1ccc(F)cc1)N2 (configuration not stated) | 1.2 | 1.1 | -2.6 | -7.4 | -17.1 | 10.7
CC(/C=N/n1cnnc1)=C\c1ccccc1 | 0.1 | 0.9 | -10.1 | 13.4 | 94.5* | -8.5
Cc1ccc(C)c(N(CC(=O)NCCSCc2ccco2)S(C)(=O)=O)c1 | 0.2 | 0.1 | -10.6 | 88.3* | 80.9* | 11.9
c1ccc2c(c1)nc(N1CCN(C3CCCCC3)CC1)c1nnnn12 | 0.5 | 0.9 | . | 7.7 | 48.2 | .
COc1cc2c(cc1OC)C1=C(C#N)CN(CC(=O)O)CN1CC2 | 0.7 | 0.4 | 61.3* | 57.2* | 27.1 | 27.8
O=C1C=C(c2ccc(Cl)cc2)OC2(CCCC2)O1 | 0.8 | 0.6 | -8.9 | 36.1 | 24.1 | -10.9
CCOC(=O)c1cnc2cc(Cl)c(OC)cc2c1NCC1CCCO1 (configuration not stated) | 0.7 | 0.3 | 2.1 | 69.9* | 28.3 | -18.3
O=C(c1ccco1)c1nnn(Cc2ccccc2)c1-c1ccccc1 | 0.9 | 0.5 | -7.2 | 54.2* | 13.3 | -23.4
CCN(CC)CCNC(=O)C1c2cc(OC)c(OC)cc2C(=O)N2CCc3ccccc3C12 (configuration not stated) | 1 | 0.2 | -7.6 | 76.5* | 2.1 | 15.6
CN(CC(=O)NC1CCCCCC1)S(=O)(=O)c1ccccc1 | 0.6 | 0.8 | -9.0 | 21.1 | 44.8 | -9.5
Cn1cccc1C(=O)N1CCN(c2cccc(C(F)(F)F)c2)CC1 | 0.2 | 0.8 | -7.8 | 21.6 | 75.5* | -9.8
NNC(=O)CNC(c1ccccc1)c1cc(Br)ccc1NC(=O)c1ccccc1Br (configuration not stated) | 0.6 | 0.4 | -13.4 | 58.2* | 38.3 | -6.9
O=C(CCCCCn1c(=O)[nH]c2ccsc2c1=O)NCc1ccc(F)cc1 | 0.6 | 0.1 | -11.0 | 87.7* | 35.1 | 11.0
CCOc1ccccc1NC(=O)CN(c1cc(C)cc(C)c1)S(=O)(=O)c1c(C)noc1C | 1.1 | 1.1 | -1.3 | -12.5 | -9.9 | -28.6
O=C(O)C1CC=CCC1C(=O)N1CCc2ccccc21 (configuration not stated) | . | . | -3.9 | . | . | -12.1
SMILES | CYP2C19 activ | CYP2C9 act | PLK1 kinase inh | CYP2C9 inh | CYP2C19 inh | PLK1 PBD inh
Cc1ccc(S(=O)(=O)NC(=O)c2cc(C)n(CCCn3ccnc3)c2C)cc1 | 0.5 | 0.1 | . | 89.9* | 53.8* | .
COC(=O)c1[nH]c2ccc(Cl)cc2c1NC(=O)Oc1ccccc1 | 1 | 1 | -14.0 | 0.3 | -2.2 | -6.5
CC(C)C(=O)Nc1nnc(CCN2CCOCC2)s1 | 1.2 | 1.2 | -1.1 | -15.3 | -17.0 | -18.5
CCOc1ccc(-n2c(COc3ccc(C)cc3)nnc2SCC(N)=O)cc1 | 0.1 | 0.6 | -5.6 | 38.3 | 91.2* | 8.8
O=C1CC(=Nc2ccccc2)NN1c1ccccc1 | 0.6 | 0.2 | -5.7 | 84.3* | 35.7 | -5.7
Cc1ccc(CN2CCN(CC3CC4C=CC3C4)CC2)cc1 (configuration not stated) | 0.9 | 1.1 | 0.2 | -5.4 | 13.8 | -1.3
COC(=O)Cc1[nH]nc2c1C1(C(=O)N(Cc3ccc(Cl)cc3)c3ccccc31)C(C#N)=C(N)O2 (configuration not stated) | 0.8 | 0.6 | -10.4 | 36.3 | 23.5 | 9.0
Cc1ccc(CSc2nc3ccncc3[nH]2)cc1 | 0 | 0.1 | 7.0 | 87.8* | 99.4* | -6.9
O=C(O)CCC(=O)Nc1ccc(C(=O)N2CCCCC2)cc1 | 0.8 | 0.8 | -0.6 | 15.3 | 15.0 | 2.4
CCCCCCOc1cccc(N)c1 | 0.4 | 0.6 | 5.0 | 35.1 | 64.3* | -3.8
COc1ccc(Cl)cc1N1C(=O)[C@@H]2C(c3cccc(OC)c3OC)=NO[C@@H]2C1=O | 0.9 | 0.8 | -6.9 | 18.4 | 12.5 | 30.4
COc1ccc(-c2nsc3c(SCC(=O)Nc4cc(C)ccc4C)ncnc23)cc1 | 1.1 | 0.9 | -20.5 | 8.7 | -10.3 | 28.9
CCOc1ccc2nc(NC(=O)CN3CCC(n4nnc5cc(C(F)(F)F)ccc54)CC3)sc2c1 | 1.1 | 1.1 | -2.5 | -10.6 | -9.9 | 2.8
COc1ccc(CNC(=O)C2CCN(S(=O)(=O)c3cc(OC)ccc3OC)CC2)cc1 | 0.4 | 1.9 | -14.2 | -86.8 | 64.9* | 4.1
O=C1CC(c2ccccc2)CC(O)=C1C=NCCN1CCN(C(=S)Nc2cccc(Cl)c2)CC1 (configuration not stated) | 0.3 | 0.5 | -10.1 | 47.2 | 72.3* | -1.0
Cc1cc(-c2ccccc2)n2ncc(C#N)c2n1 | 0.9 | 1.1 | 54.3* | -10.1 | 6.7 | 23.8
Cc1cc(C)n(-c2ccc(C(=O)C(C#N)c3nc4ccccc4n3C)cc2)n1 (configuration not stated) | 0.7 | 1 | -6.8 | -2.6 | 29.6 | -0.5
CCC(C)NS(=O)(=O)c1ccc(OCC(=O)N2CCCCC2)cc1 (configuration not stated) | 1 | 1 | 2.9 | -4.7 | -0.2 | -5.2
CCOC(=O)N1CCN(C(=O)CSc2nnc(COc3ccc(Cl)cc3)o2)CC1 | 1 | 0.8 | . | 24.2 | 3.1 | .
Cc1cc2oc(=O)cc(CN3CCCc4ccccc43)c2cc1C | 0 | 0 | . | 96.1* | 95.6* | .
CCOC(=O)C1=C(c2cccc(Oc3ccccc3)c2)NC(=S)NC1C (configuration not stated) | 0 | 0 | -12.8 | 98.9* | 100.0* | -9.9
